The source holds several records for some structures; these can differ, active in one and inactive in another. Active and inactive are the calls of the source. Rule for the calls: active = hit-call score of the fitted dose curve at least 0.9, where 1 is the maximum; inactive = score below 0.9.

What all share (details): mRNA level, 48 h; actives raise or lower the signal
Read-out in experiment [1]: Cytochrome P450 4A22 (Homo sapiens) (UniProt Q5TCH4)
The experiment can be described thus: LTEA_HepaRG_CYP4A22: Life Technologies and Expression Analysis (LTEA) Assay for Cytochrome P450 4A22 (CYP4A22) using HepaRG (AID 2283495). The method, boiled down: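 HepaRG, 48 h post-plating -> serum-free induction medium; dosed 48 h, duplicate, 8 conc. (100 uM top, half-log), 0.5% DMSO. Readout: CYP4A22 mRNA by qRT-PCR, ACTB/GAPDH/POLR2A normalization; gain/loss fit relative to DMSO.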

Read-out in experiment [2]: Cytochrome P450 7A1 (Homo sapiens) (UniProt P22680)
The experiment can be described thus: LTEA_HepaRG_CYP7A1: Life Technologies and Expression Analysis (LTEA) Assay for Cytochrome P450 7A1 (CYP7A1) using HepaRG (AID 2283496). In short, it runs like this:
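Using 0.5% DMSO as vehicle and baseline, chemicals were tested in duplicate over an 8-point range from 100 uM on HepaRG cells for 48 h; qRT-PCR signals were normalised to ACTB, GAPDH and POLR2A.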

Read-out in experiment [3]: Glutathione S-Transferase (GSTA2), GSTA2 (gene 2939)
As to the kind of experiment: LTEA_HepaRG_GSTA2: Life Technologies and Expression Analysis (LTEA) Assay for Glutathione S-Transferase (GSTA2) using HepaRG (AID 2283497). The method, boiled down: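 qRT-PCR readout of GSTA2 transcript, normalized to three housekeeping genes, fitted bidirectionally against 0.5% DMSO baseline. Differentiated HepaRG cells received compound for 48 h at 8 concentrations (top 100 uM, half-log steps).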

Read-out in experiment [4]: growth arrest and DNA damage 45 (GADD45G), GADD45G (gene 10912)
As to the kind of experiment: LTEA_HepaRG_GADD45G: Life Technologies and Expression Analysis (LTEA) Assay for growth arrest and DNA damage 45 (GADD45G) using HepaRG (AID 2283499). In short, it runs like this:
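HepaRG, 48 h exposure, top 100 uM, half-log 8-point series, 0.5% DMSO vehicle, duplicates. Readout: GADD45G transcript by qRT-PCR (Fluidigm array), housekeeping-normalised (ACTB/GAPDH/POLR2A). Bidirectional curve fit vs DMSO baseline.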

Read-out in experiment [5]: Glutamate-cysteine ligase regulatory (GCLM), GCLM (gene 2730)
As to the kind of experiment: LTEA_HepaRG_GCLM: Life Technologies and Expression Analysis (LTEA) Assay for Glutamate-cysteine ligase regulatory (GCLM) using HepaRG (AID 2283500). The method, boiled down:
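HepaRG, 48 h dosing, 100 uM top, half-log x8, 0.5% DMSO vehicle. Readout: GCLM mRNA by TaqMan qRT-PCR, housekeeping-normalized (ACTB/GAPDH/POLR2A). Curves fit bidirectionally vs DMSO baseline.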

Read-out in experiment [6]: Heat shock 70 kDa protein 1 (HSPA1A), gene 3303
The experiment can be described thus: LTEA_HepaRG_HSPA1A: Life Technologies and Expression Analysis (LTEA) Assay for Heat shock 70 kDa protein 1 (HSPA1A) using HepaRG (AID 2283502). In short, it runs like this:
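HepaRG, 48 h exposure, 8-pt half-log CRC from 100 uM in 0.5% DMSO, duplicates. Readout: TaqMan qRT-PCR of HSPA1A mRNA, housekeeping-normalized (ACTB/GAPDH/POLR2A). Bidirectional fit vs 0.5% DMSO baseline.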

Read-out in experiment [7]: Hypoxia-inducible factor 1-alpha (Homo sapiens) (UniProt Q16665)
The experiment can be described thus: LTEA_HepaRG_HIF1A: Life Technologies and Expression Analysis (LTEA) Assay for Hypoxia-inducible factor 1 (HIF1A) Trancription factor using HepaRG (AID 2283503). In short, it runs like this:
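Gain- or loss-of-signal HIF1A mRNA changes are fitted against a DMSO baseline. HepaRG cultures receive eight concentrations, highest 100 uM, for 48 h in serum-free induction medium with 0.5% DMSO.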

Read-out in experiment [8]: 3-Hydroxy-3-Methylglutaryl-CoA Synthase 2 (HMGCS2), HMGCS2 (gene 3158)
The experiment can be described thus: LTEA_HepaRG_HMGCS2: Life Technologies and Expression Analysis (LTEA) Assay for 3-Hydroxy-3-Methylglutaryl-CoA Synthase 2 (HMGCS2) using HepaRG (AID 2283504). The method, boiled down: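 qRT-PCR read-out of HMGCS2 transcript, normalised to three housekeeping genes, in HepaRG cells after 48 h chemical exposure. Eight-point curves from 100 uM, half-log dilutions, 0.5% DMSO vehicle; gain or loss fitted relative to DMSO baseline.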

Read-out in experiment [9]: HGF (gene 3082)
As to the kind of experiment: LTEA_HepaRG_HGF: Life Technologies and Expression Analysis (LTEA) Assay for Hepatocyte Growth Facto (HGF) using HepaRG (AID 2283505). In short, it runs like this: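 HepaRG, 48 h dosing, 8-pt half-log series from 100 uM in 0.5% DMSO, duplicates. Readout: TaqMan qRT-PCR of HGF mRNA, housekeeping-normalized; bidirectional curve fit vs DMSO baseline.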

Read-out in experiment [10]: Insulin Like Growth Factor 1 (IGF1), IGF1 (gene 3479)
As to the kind of experiment: LTEA_HepaRG_IGF1: Life Technologies and Expression Analysis (LTEA) Assay for Insulin Like Growth Factor 1 (IGF1) using HepaRG (AID 2283506). In short, it runs like this: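 qRT-PCR readout of IGF1 mRNA, normalized to three housekeeping genes, after 48 h chemical exposure of HepaRG cells. Concentrations: 8-point half-log series, top 100 uM, 0.5% DMSO vehicle. Gain or loss fitted against DMSO baseline.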

Read-out in experiment [11]: Intercellular Adhesion Molecule 1 (ICAM1), ICAM1 (gene 3383)
The experiment can be described thus: LTEA_HepaRG_ICAM1: Life Technologies and Expression Analysis (LTEA) Assay for Intercellular Adhesion Molecule 1 (ICAM1) using HepaRG (AID 2283507). The method, boiled down: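 HepaRG, 48 h exposure, 8-pt half-log series from 100 uM, 0.5% DMSO vehicle, duplicates. Readout: TaqMan qRT-PCR mRNA, housekeeping-normalized (ACTB/GAPDH/POLR2A). Bidirectional curve fit vs DMSO baseline.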

Read-out in experiment [12]: Insulin-like growth factor-binding protein 1 (IGFBP1), IGFBP1 (gene 3484)
As to the kind of experiment: LTEA_HepaRG_IGFBP1: Life Technologies and Expression Analysis (LTEA) Assay for Insulin-like growth factor-binding protein 1 (IGFBP1) using HepaRG (AID 2283508). In short, it runs like this:
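qRT-PCR mRNA read-out (TaqMan, Fluidigm array), normalised to three housekeeping genes; HepaRG cells, 48 h exposure, 8-pt half-log series from 100 uM, 0.5% DMSO vehicle; bidirectional curve fit vs DMSO baseline.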

Read-out in experiment [13]: Interleukin 6 Receptor (IL6R), IL6R (gene 3570)
As to the kind of experiment: LTEA_HepaRG_IL6R: Life Technologies and Expression Analysis (LTEA) Assay for Interleukin 6 Receptor (IL6R) using HepaRG (AID 2283510). In short, it runs like this: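 HepaRG, 48 h exposure, 8-pt half-log series, top 100 uM, 0.5% DMSO vehicle, duplicates. Read-out: TaqMan qRT-PCR of IL6R transcript, housekeeping-gene normalized. Gain or loss fitted relative to DMSO baseline.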

Read-out in experiment [14]: Potassium channel subfamily K member 1 (KCNK1), KCNK1 (gene 3775)
As to the kind of experiment: LTEA_HepaRG_KCNK1: Life Technologies and Expression Analysis (LTEA) Assay for Potassium channel subfamily K member 1 (KCNK1) using HepaRG (AID 2283511). The method, boiled down:
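HepaRG, 48 h exposure, 8-pt half-log series top 100 uM, 0.5% DMSO vehicle, duplicates. Readout: KCNK1 transcript by qRT-PCR (Fluidigm array), housekeeping-normalized; bidirectional curve fit relative to DMSO baseline.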

Read-out in experiment [15]: Keratin 19 (KRT19), KRT19 (gene 3880)
The experiment can be described thus: LTEA_HepaRG_KRT19: Life Technologies and Expression Analysis (LTEA) Assay for Keratin 19 (KRT19) using HepaRG (AID 2283512). The method, boiled down:
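HepaRG, 48 h chemical exposure, 8-pt half-log CRC from 100 uM, 0.5% DMSO vehicle, duplicates. Readout: TaqMan qRT-PCR of KRT19 mRNA, housekeeping-normalized (ACTB/GAPDH/POLR2A). Bidirectional fit vs DMSO baseline.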

Read-out in experiment [16]: Lipase C (LIPC), LIPC (gene 3990)
As to the kind of experiment: LTEA_HepaRG_LIPC: Life Technologies and Expression Analysis (LTEA) Assay for Lipase C (LIPC) using HepaRG (AID 2283514). The method, boiled down:
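HepaRG, 48 h exposure, 8-pt half-log series from 100 uM in 0.5% DMSO, duplicates. Readout: LIPC mRNA by Fluidigm qRT-PCR, housekeeping-normalized (ACTB/GAPDH/POLR2A). Gain or loss fitted bidirectionally against DMSO baseline.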

Read-out in experiment [17]: Lipoprotein lipase (LPL), LPL (gene 4023)
The experiment can be described thus: LTEA_HepaRG_LPL: Life Technologies and Expression Analysis (LTEA) Assay for Lipoprotein lipase (LPL) using HepaRG (AID 2283515). In short, it runs like this: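 HepaRG, 48 h exposure, 8-pt half-log dilutions from 100 uM, 0.5% DMSO vehicle, duplicates; qRT-PCR (Fluidigm array) of LPL mRNA vs housekeeping genes; bidirectional curve fit relative to DMSO baseline.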

Read-out in experiment [18]: MicroRNA 122 (MIR122), gene 406906
As to the kind of experiment: LTEA_HepaRG_MIR122: Life Technologies and Expression Analysis (LTEA) Assay for MicroRNA 122 (MIR122) using HepaRG (AID 2283516). Note: the transcript read is the microRNA miR-122. In short, it runs like this:
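qRT-PCR read-out (TaqMan, Fluidigm array), normalized to three housekeeping genes; HepaRG cells dosed 48 h at 8 concentrations up to 100 uM in 0.5% DMSO, duplicate; gain or loss fitted against DMSO baseline.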

Read-out in experiment [19]: matrix metalloproteinase-10 (MMP10), MMP10 (gene 4319)
As to the kind of experiment: LTEA_HepaRG_MMP10: Life Technologies and Expression Analysis (LTEA) Assay for matrix metalloproteinase-10 (MMP10) using HepaRG (AID 2283517). The method, boiled down:
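Transcript levels come from Fluidigm qRT-PCR normalized to three housekeeping genes, with curves fitted bidirectionally against 0.5% DMSO. Human HepaRG cells were dosed for 48 hours at concentrations up to 100 uM.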

Read-out in experiment [20]: MYC, MYC (gene 4609)
The experiment can be described thus: LTEA_HepaRG_MYC: Life Technologies and Expression Analysis (LTEA) Assay for MYC using HepaRG (AID 2283518). The method, boiled down:
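qRT-PCR read-out of MYC transcript (Fluidigm TaqMan, housekeeping-normalized) after 48 h chemical exposure of HepaRG cells; eight concentrations, top 100 uM, half-log steps. Bidirectional curve fitting against 0.5% DMSO vehicle baseline.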

Hypoxia-inducible factor 1-alpha (Homo sapiens), sequence (Q16665 whole entry, looked up): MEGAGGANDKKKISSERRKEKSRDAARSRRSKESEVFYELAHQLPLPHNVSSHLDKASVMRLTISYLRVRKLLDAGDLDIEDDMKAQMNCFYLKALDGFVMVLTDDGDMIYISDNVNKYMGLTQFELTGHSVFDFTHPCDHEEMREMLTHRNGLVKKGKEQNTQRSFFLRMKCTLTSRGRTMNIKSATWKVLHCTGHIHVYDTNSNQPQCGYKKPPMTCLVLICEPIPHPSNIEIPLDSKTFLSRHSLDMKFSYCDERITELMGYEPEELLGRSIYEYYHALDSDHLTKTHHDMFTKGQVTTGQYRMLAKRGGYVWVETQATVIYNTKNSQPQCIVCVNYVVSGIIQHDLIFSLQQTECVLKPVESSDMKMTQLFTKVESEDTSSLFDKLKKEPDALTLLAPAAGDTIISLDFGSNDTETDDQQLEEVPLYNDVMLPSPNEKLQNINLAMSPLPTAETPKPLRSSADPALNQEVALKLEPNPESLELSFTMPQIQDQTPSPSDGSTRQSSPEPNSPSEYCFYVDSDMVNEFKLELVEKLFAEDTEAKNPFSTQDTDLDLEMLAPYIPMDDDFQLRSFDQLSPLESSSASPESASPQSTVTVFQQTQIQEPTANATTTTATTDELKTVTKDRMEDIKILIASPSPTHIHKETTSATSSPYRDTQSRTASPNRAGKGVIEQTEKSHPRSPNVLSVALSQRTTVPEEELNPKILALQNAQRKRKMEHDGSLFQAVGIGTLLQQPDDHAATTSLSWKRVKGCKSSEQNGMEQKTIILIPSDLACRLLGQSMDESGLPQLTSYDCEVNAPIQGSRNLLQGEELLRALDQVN

A word on the AC50: it is the midpoint of the concentration-response curve, whichever way the signal moves. As for `O=C(O)C(Cl)(Cl)Cl`, the result in experiment [1], in experiment [2], in [3], in experiment [4], in experiment [5] and in [6] was inactive. Further, the compound was classed as inactive in [7], in [8], in experiment [9], in experiment [10], in experiment [11] and in experiment [12]. The outcome in [13], in [14], in experiment [15], in experiment [16], in experiment [17] and in experiment [18] was inactive. Moreover, the call in experiment [19] and in [20] was inactive. In experiment [17], the concentration at half-maximal activity (AC50) was 9.92 µM (active).
For the compound `O=C(O)C(F)(F)C(F)(F)C(F)(F)C(F)(F)C(F)(F)C(F)(F)F`, the AC50 in experiment [1] is 21.4 µM (active); in experiment [8], 22 µM (active). Also, the result in [2], in experiment [3], in experiment [4], in [5], in experiment [6] and in experiment [7] was inactive. The call in [9], in experiment [10], in experiment [11], in [12], in experiment [13] and in experiment [14] was inactive. Also, the call in [15], in [16], in experiment [17], in experiment [18], in experiment [19] and in [20] was inactive.
For the compound `CC12CC1(C)C(=O)N(c1cc(Cl)cc(Cl)c1)C2=O` (stereo not given), the AC50 is 16.9 µM (active) in experiment [2], 21.6 µM (active) in experiment [8] and 18.6 µM (active) in [10]. The result in experiment [3], in experiment [4], in experiment [5], in experiment [6], in experiment [7] and in experiment [9] was inactive. Moreover, the outcome in [11], in experiment [12], in experiment [13], in [14], in [15] and in experiment [16] was inactive. The result in experiment [17], in experiment [18], in [19] and in experiment [20] was inactive.
On to `CN(C)N=O`, for which the call in [1], in experiment [2], in experiment [3], in experiment [4], in [5] and in experiment [6] was inactive. For the same compound, the result in experiment [7], in experiment [8], in experiment [9], in experiment [10], in experiment [11] and in experiment [12] was inactive. Also, the compound was classed as inactive in experiment [13], in experiment [14], in [15], in experiment [16], in experiment [17] and in experiment [18]. Further, the compound was called inactive in [19] and in [20].

For the origin of these results see PubChem BioAssay (EPA / NIEHS).
